In the library only some 9% were active in any assay of this set; here they are far more common.
Luc counter: blocks Kinase-Glo luciferase, a counter-screen artifact. Kinase-Glo luciferase, ATP luminescence, 8 min. Potency, µM (series often up to 38.3 µM), for the others: at the highest dose activity change, negative = inhibition, hits mostly inhibitors. actives 0.28% (n = 200,000). AID 1379; note: % is set by controls: 0 for no effect and ±100 for the full control effect; nearly all actives have a fitted effect of over 60% in size
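Luminescence was the read-out, taken after 8-minute incubation at ambient temperature. Luciferase turned over luciferin with 10 uM ATP in imidazole pH 7.2 buffer containing KCl, MgCl2, Tween 20 and BSA.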
HttQ103 aggreg: inhibitors of mutant huntingtin aggregate formation in PC12 cells; PC12 HttQ103-GFP aggregates, Acumen cytometry, 40 h; Potency, µM (highest dose often 46.1 µM), without a hit: at the highest dose activity change, negative = inhibition, actives largely listed as inhibitors; AID 1688; actives 1.1% (n = 220,000); note: % is set by controls: 0 for no effect and ±100 for the full control effect; nearly all actives have a fitted effect of over 60% in size
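Huntingtin Q103 exon 1–GFP aggregates in induced PC12 cells (100 nM tebufenozide) were quantified by cytometry from lysates, with compounds dosed in titration.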
HTT ATP protect: protects HTT-Q103 PC12 cells, measured by ATP | actives 0.14% (n = 230,000) | Potency, µM (top dose mostly 56.4 µM), without a hit: cytoprotection (ATP increase), usual class: activators | AID 1471 | PC12 HTT-Q103 induced, cytoprotection, ATP luminescence, 40 h; note: % of control where 0% means no effect; nearly all actives have a fitted effect of over 45% in size
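Compounds added alongside 100 nM tebufenozide, which induces toxic Q103 huntingtin exon 1-GFP in stable PC12 cells; surviving cells quantified by luminescent ATP measurement. Medium: phenol red-free DMEM, 5% equine and 5% calf serum.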
HPGD inh: inhibitors of human 15-hydroxyprostaglandin dehydrogenase (HPGD); actives 4.3% (n = 150,000); purified HPGD, NADH fluorescence kinetic, PGE2 substrate; AID 894; Potency, µM, inactives show at the highest dose activity change, negative = inhibition, actives largely listed as inhibitors; active = well fitted inhibition curve with a large enough effect, not every such curve was filed as active; inconclusive = small, poorly fitted or top-dose-only effect, or another doubt; inactive = no such curve, though single readings can be large or run the other way; note: % is set by controls: 0 for no effect and ±100 for the full control effect
Target sequence (P15428 whole entry, looked up): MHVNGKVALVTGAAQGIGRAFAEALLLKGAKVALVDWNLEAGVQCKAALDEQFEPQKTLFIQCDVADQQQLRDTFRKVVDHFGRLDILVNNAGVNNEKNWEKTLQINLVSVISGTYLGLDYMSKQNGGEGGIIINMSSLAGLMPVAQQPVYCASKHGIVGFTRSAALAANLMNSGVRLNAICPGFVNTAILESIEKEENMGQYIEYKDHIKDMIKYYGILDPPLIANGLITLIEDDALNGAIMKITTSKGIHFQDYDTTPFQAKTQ
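NADH formation kinetics: reaction with 30 uM PGE2 and 1 mM NAD+ (final), 20 nM enzyme, Tris-HCl pH 8 with Tween 20, after 15 min compound preincubation at room temperature. Fluorescence change, last versus first of five reads.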
LMNA splice mod: LMNA splicing modulation; HeLa LMNA splicing GFP/RFP minigene ratio, 48 h; Potency, µM (doses to about 46.1 µM), without a hit: top-dose ratio change, negative = inhibition, actives largely listed as inhibitors; actives 0.01% (n = 200,000); AID 1487; active = well fitted inhibition curve with a large enough effect in the signal ratio, with a control signal flat, not every such curve was filed as active; inconclusive = small, poorly fitted or top-dose-only effect, or effect the other way, or a change in a side signal; the % refers to the signal ratio; note: % is set by controls: 0 for no effect and ±100 for the full control effect
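S3 HeLa stable clones carrying a lamin A-EGFP splicing minigene plus DsRed2 were seeded at 600 cells/well in Opti-MEM with 2% FBS, pin-dosed and incubated 48 h at 37°C. Acumen cytometry (488 nm) gave the GFP/RFP total-intensity ratio.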
ALDH1A1 inh: inhibitors of human aldehyde dehydrogenase 1A1 | Potency, µM (doses to about 75.3 µM), inactives show at the highest dose activity, negative = inhibition, usual class: inhibitors | Purified ALDH1A1, NADH fluorescence, propionaldehyde substrate | actives 7.3% (n = 220,000) | AID 1030 | P00352; active = well fitted inhibition curve with a large enough effect, not every such curve was filed as active; inconclusive = small, poorly fitted or top-dose-only effect, or another doubt; inactive = no such curve, though single readings can be large or run the other way;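 note: plate controls were no enzyme wells and a reference inhibitor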
Target sequence (P00352 whole entry, looked up): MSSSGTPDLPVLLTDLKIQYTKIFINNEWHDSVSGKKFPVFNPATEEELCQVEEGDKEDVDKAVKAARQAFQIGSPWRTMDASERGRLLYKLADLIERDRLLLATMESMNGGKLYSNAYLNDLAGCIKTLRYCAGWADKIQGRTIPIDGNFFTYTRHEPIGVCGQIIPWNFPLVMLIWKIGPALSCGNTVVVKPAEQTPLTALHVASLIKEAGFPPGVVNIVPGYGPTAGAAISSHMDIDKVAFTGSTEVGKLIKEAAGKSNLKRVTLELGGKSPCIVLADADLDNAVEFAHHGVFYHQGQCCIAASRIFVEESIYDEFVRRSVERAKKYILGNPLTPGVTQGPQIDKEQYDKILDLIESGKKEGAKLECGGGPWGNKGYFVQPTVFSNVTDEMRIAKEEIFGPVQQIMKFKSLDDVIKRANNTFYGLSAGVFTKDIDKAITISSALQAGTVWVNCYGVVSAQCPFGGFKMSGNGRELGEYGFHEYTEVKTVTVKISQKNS
* marks the source's active call; other numbers are inactive results; ? = inconclusive; . = no result shown; ! = not confirmed by another sample; [ ] = another dose, or the depositor's remark. Unless noted, calls come from the whole dose curve; as a rule, active = well fitted curve in the direction sought with a large enough effect; inconclusive = small, poorly fitted or top-dose-only effect, or another doubt; inactive = no such curve, though single readings can be large; an effect the other way counts as inactive or inconclusive. Potency is the fitted concentration of half-maximal effect.

SMILES	Luc counter	HttQ103 aggreg	HTT ATP protect	HPGD inh	LMNA splice mod	ALDH1A1 inh
Cc1c(NC(=O)/C(C#N)=C/c2ccccc2)c(=O)n(-c2ccccc2)n1C	6%	0%	-2%	.	.	-12%
CC1(C)Cc2c(c(-c3ccco3)nc3n[nH]c(N)c23)CO1	-4%	6%	-15%	?	?	25µM*
CCn1c(SCC(=O)Nc2cc(C)on2)nnc1-c1ccc(S(=O)(=O)N2CCCC2)cc1	3%	-18%	-11%[10 µM]	-4%	0%	?
CCC1S/C(=N\S(=O)(=O)c2cccs2)N(C2CCCCC2)C1=O (stereo not given)	-3%	-10%	-24%[10 µM]	-8%	7%	7.9µM*
Cc1ccccc1NC(=O)CNc1ccccc1C(=O)NCc1ccco1	2%	9%[9.22 µM]	-23%	?	-9%	?
Cc1ccc(N2C(N)=C(C#N)C(c3cccs3)C3=C2CC(C)(C)CC3=O)cc1 (stereo not given)	0%	-4%	5%	?	?	?
COc1cccc(C2(O)CCN(C(=O)C3CC3)CC2)c1	1%	-10%	-14%	-12%	15%	22µM*
CN(C)S(=O)(=O)c1ccc(-c2ccccc2)cc1	2%	-1%[9.22 µM]	-7%	-9%	-9%	5%
COc1ccccc1NC(=O)Cn1nnc(C(=O)NCCc2ccccc2)c1N	1%	29%[9.22 µM]	-55%	.	.	6%
COc1cc2ncnc(NCc3ccc(Cl)cc3)c2cc1OC	0%	-21%[9.22 µM]	-87%	.	.	6%
COC(=O)CSc1nc2c(c(=O)n(C)c(=O)n2C)n1CCC(C)C	1%	0%	-2%[10 µM]	14µM*	-8%	13µM*
Cc1cccc(NC(=O)CSc2nnc([C@@H]3CCCN3C(=O)OC(C)(C)C)o2)c1C	13%	13%	-29%	-8%	?	3.5µM*
O=C(COc1ccccc1Cl)Nc1ccc2oc(-c3ccccc3F)nc2c1	.	.	.	.	3%[46 µM]	.
Cc1ccccc1CN1C[C@@H]2C[C@@H](c3cnc(N4CCOCC4)s3)N3CCC[C@@]23C1=O	-2%	2.5µM*	-69%[10 µM]	.	?	?
CCCn1c(SCC(=O)c2ccc3c(c2)NC(=O)CO3)nc2ccccc21	-2%	-13%	.	-20%	?	3.2µM*
Cc1c(N=NC2=C(O)CCCC2=O)c(=O)n(-c2ccccc2)n1C	-1%	22%	-8%[10 µM]	.	.	13µM*
CN(Cc1ccccc1)S(=O)(=O)c1ccc(F)c(C(=O)Nc2cc(Cl)cc(Cl)c2)c1	.	.	.	.	-7%[46 µM]	.
Cc1ccc2c(c1)Oc1ccc([N+](=O)[O-])cc1C(=O)N2	0%	-5%	-34%	.	.	8%
CCn1c(SCc2cccnc2)nnc1-c1c[nH]c2ccccc12	-5%	-28%	-16%	-4%	-5%	5%
C=CCSc1nc2sc3c(c2c(=O)n1CC)CCc1ccccc1-3	-8%	-30%	-10%	2.2µM*	1%	1.6µM*
O=C(CN1C(=O)S/C(=C\C=C\c2ccccc2)C1=O)Nc1cccc(O)c1	-3%	?	-17%[10 µM]	-23%	?	32µM*
N#CC1=C(N)Oc2cc3ccccc3cc2C1c1cccnc1 (stereo not given)	0%	3%	-11%	28µM*	-18%	14µM*
Cc1[nH][nH]c(=O)c1C(c1ccc(N(C)C)c(Br)c1)c1c(C)[nH][nH]c1=O	.	2%[9.22 µM]	24%[10 µM]	.	.	.
O=C(Cn1nnc2ccccc2c1=O)N1CCOCC1	3%	20%	25%[10 µM]	.	.	8%
CCN(Cc1ccccc1)C(=O)c1ccc(CNS(=O)(=O)c2ccc(C)cc2)cc1	3%	2%	.	?	?	2µM*
SMILES	Luc counter	HttQ103 aggreg	HTT ATP protect	HPGD inh	LMNA splice mod	ALDH1A1 inh
N#C/C(=C(/O)CSc1ccccn1)c1nc2ccccc2s1	1%	-2%	-47%	.	.	8.9µM*
COCCNC(=O)c1onc(CCl)c1C(=O)OC	-3%	?	-34%	-16%	-7%	28µM*
O=C(CCCn1cnc([N+](=O)[O-])n1)Nc1cccc(Cl)c1Cl	-2%	7%	-5%[10 µM]	-16%	?	-9%
CCCCC(=O)NCc1ccc(Cl)cc1	4%	-5%	24%[0.074 µM]	14µM*	2%	17%
CN(C)c1ccc(CNc2ncc(Br)cc2Br)cc1	-2%	-7%	-27%	-21%	9%	3.2µM*
CC(C)COC(=S)Nc1ccccc1	6%	-2%[9.22 µM]	6%	11µM*	8%	25µM*
O=C(CCN1CCc2ccccc21)c1ccc2c(c1)OCCO2	-6%	?	-44%	-10%	?	3.2µM*
O=C1CN(CC(=O)N2CCOCC2)c2ccccc2O1	-1%	-5%	-9%[0.074 µM]	-6%	2%	9.5µM*
Cc1cc(O)cc(O)c1C(=O)OC1(C)C(=O)C=C2C=C(/C=C/CO)OC=C2C1=O (stereo not given)	-1%	.	17%	-10%	.	22µM*
CC(=O)N/C(=C\c1ccccc1)C(=O)NCc1ccc2c(c1)OCO2	-1%	-26%	-15%	.	.	-6%
Cc1cc(C)n2cc(COc3ccccc3)nc2n1	-3%	-19%	.	?	-1%	?
COc1ccc(/C(O)=C2/C(=O)C(=O)N(CCN(C)C)C2c2ccc(C)cc2)cc1Cl (stereo not given)	-1%	4%	-11%	-15%	-9%	5%
CC1=NN(c2nc(-c3ccccc3)cs2)C(=O)C1	0%	15%	5%	-11%	9%[0.0737 µM]	-11%
COC(=O)c1ccccc1NC(=O)CSc1nc(O)c(-c2ccccc2)c(=O)[nH]1	1%	30%	21%[10 µM]	.	15%[46 µM]	-3%
Cc1ccc2cc(CCNC(=O)c3ccc(C)c([N+](=O)[O-])c3)c(=O)[nH]c2c1	2%	-1%	-17%[10 µM]	-10%	-1%	8%
Cc1ccc(/C=C/C(=O)Nc2cccc3ncccc23)o1	4%	1%	0%[10 µM]	32µM*	-1%	?
CC(=O)O[C@]1(C(C)=O)CC[C@H]2[C@@H]3C[C@H](C)C4=CC(=O)CC[C@]4(C)[C@H]3CC[C@@]21C	-3%	18%	5%	-1%	?	32µM*!
O=C(O)c1ccc2c(c1)C(=O)N(c1cccc(C(=O)/C=C/c3ccccc3)c1)C2=O	-3%	22%[9.22 µM]	20%[10 µM]	.	?	0.71µM*
COC(=O)c1ccc2nc(NC(=O)C3CCCCC3)sc2c1	0%	-2%[9.22 µM]	13%[10 µM]	.	?	25µM*
CCCN(CC(=O)Nc1ccc(C(C)=O)cc1)CC(=O)Nc1ccccc1C	0%	-10%	10%[10 µM]	.	-5%[46 µM]	14µM*
COc1ccccc1CNC(=O)C1CCN(c2nc3ccc(C)cc3[nH]2)CC1	.	.	.	.	-5%[46 µM]	.
Cc1ccc2c(c1)CC1(CN2C)C(=O)OC2(CCCCC2)OC1=O	.	9%	-11%[0.074 µM]	.	8%	?
CS/C(=N\S(=O)(=O)c1ccc(Cl)cc1)c1ccccc1	8%	-5%	38%[10 µM]	-20%	-8%	-1%

Source: PubChem BioAssay
